# In PubChem BioAssay (Tox21):
# Inconclusive results are not listed. Unmarked numbers belong to inactive results. Activity calls are given as the source filed them. Calls follow the shape of the dose curve; as a rule, active = well fitted activation curve with a large enough effect in the signal ratio in the repeat runs (not every such curve was filed as active); inconclusive = weak or mixed curves, or effect the other way; inactive = no such curve, though single readings can be large or run the other way; the % refers to the signal ratio.
# Test: qHTS assay for small molecule agonists of the antioxidant response element (ARE) signaling pathway (AID 743202)
# Details: HepG2 ARE-bla reporter, beta-lactamase FRET, 16 h; series mostly up to 73.3 µM; activation: at the top concentration
# Description: U.S. Tox21 Program National Center for Advancing Translational Sciences [NCATS] NIH Chemical Genomics Center [NCGC] U.S. Environmental Protection Agency [EPA] National Institutes of Environmental Health Sciences [NIEHS] National Toxicology Program [NTP] U.S. Food and Drug Administration [FDA] Tox21 Assay Overview: Oxidative stress has been implicated in the pathogenesis of a variety of diseases ranging from cancer to neurodegeneration. The antioxidant response element (ARE) signaling pathway plays an important role in the amelioration of oxidative stress. The CellSensor ARE-bla HepG2 cell line (Invitrogen) can be used for analyzing the Nrf2/antioxidant response signaling pathway. Nrf2 (NF-E2-related factor 2) and Nrf1 are transcription factors that bind to AREs and activate these genes. The CellSensor ARE-bla Hep G2 cell line contains a beta-lactamase reporter gene under control of the Antioxidant Response Element (ARE) stably integrated into HepG2 cells. The activation of the report gene under culture conditions can be detected by fluorescence intensity. This cell line has been used to screen the Tox21 10K compound library to identify agonists that induce oxidative stress.
# Tox21 Assay Protocol Summary: The ARE-bla cells were dispensed at 2,000 cells/5 ul/well in 1536-well black wall/clear bottom plates using a Multidrop dispenser. After the assay plates were incubated at a 37 C/5% CO2 incubator for 5 hours, 23 nL of compounds dissolved in DMSO, positive controls or DMSO only was transferred to the assay plate by a pin tool. The plates were incubated at 37 C for 16 hours. After 1 uL of LiveBLAzer B/G FRET substrate was added using a Flying Reagent Dispenser, the plates were incubated at room temperature for 2 hours, and fluorescence intensity was measured by an Envision plate reader.
# % is scaled to controls: 0 for no effect and ±100 for the full control effect; potency is read from the fitted curve at half-maximal effect.
Structure (SMILES),activation,Potency
CC(C)c1ccc(NC(=O)N(C)C)cc1,0.274%,
CC(C)(C#N)C(C)(C)C#N,-2.17% [at 94.8 µM],
O=C(NC(=O)c1cc(F)c(F)cc1Cl)Nc1cc(F)ccc1N1CCC(C(=O)O)CC1,-0.169%,
CCOP(=S)(OCC)Oc1ccc(S(C)=O)cc1 (stereo not given),-3.47%,
CN1C(=O)CN=C(c2ccccc2)c2cc([N+](=O)[O-])ccc21,-0.624%,
C=C(C)C(=O)OCCCCOC(=O)C(=C)C,11.1%,
CC1(C)CC(=O)CC(C)(C)N1[O],-0.644%,
CC(C)c1ccc(OP(=O)(Oc2ccc(C(C)C)cc2)Oc2ccc(C(C)C)cc2)cc1,14%,
C1CS1,0.196% [at 94.8 µM],
CC(C)(C)N(NC(=O)c1ccc(Cl)cc1)C(=O)c1ccccc1,1.08%,
COc1ccccc1N1CCNCC1,2.88%,
O=[N+]([O-])O[C@H]1CO[C@H]2[C@@H]1OC[C@H]2O[N+](=O)[O-],15.6%,
OCC1CO1 (stereo not given),-4.9%,
COC(=O)Cc1ccccc1,3.7%,
C=CC(=O)NC(C)(C)CC(C)=O,0.274%,
CC(O)CN1CCN(CC(=O)[O-])CCN(CC(=O)[O-])CCN(CC(=O)[O-])CC1.[Gd+3] (stereo not given),11.4%,
CCCC(C)(COC(N)=O)COC(=O)NC(C)C (stereo not given),,inactive
O=C=NC1CCCCC1,-6.91%,
CC(=O)OC(c1ccccc1)C(Cl)(Cl)Cl (stereo not given),1.34%,
CC(C)(C)NCC(O)c1cc(Cl)c(N)c(C(F)(F)F)c1 (stereo not given),-0.886%,

Structure (SMILES),activation,Potency
Cc1ccc(N)c(C)c1,,inactive
O=C(NCNC(=O)NC1C(=O)NC(=O)N1CO)NC1C(=O)NC(=O)N1CO (stereo not given),-0.314%,
CN1CC[C@]23c4c5ccc(O)c4O[C@H]2[C@@H](O)CC[C@H]3[C@H]1C5,-1.24%,
CCCCCl,-2.15% [at 94.8 µM],
Cc1ccccc1,-7.07%,
C#CC(O)(C=CCl)CC (stereo not given),14.9%,
CCSCc1ccccc1OC(=O)NC,-7.1%,
O=S(=O)(Cl)Cl,-18.4%,
Oc1cccc(Cl)c1,7.52%,
COC1CC(=C(c2cccs2)c2cccs2)C[N+](C)(C)C1 (stereo not given),6.2%,
CN(C1CCCCC1)C1CCCCC1,-3.96%,
CCOC(C(=O)OCCN(C)C)(c1ccccc1)c1ccccc1,-7.89%,
O=C(O)c1ccc(=O)[nH]c1,-0.922%,
CCC(=O)O[C@@H]1C=C2CCC3C(CCC4(C)C3CC[C@@H]4OC(=O)CC)C2CC1 (stereo not given in full),14.7%,
CC(C)C1(C)N=C(c2ncccc2C(=O)O)NC1=O (stereo not given),-7.97%,
FC(F)OC(F)(F)C(F)Cl (stereo not given),-0.571%,
O=C(O)C(F)(F)C(F)(F)C(F)(F)C(F)(F)C(F)(F)C(F)(F)C(F)(F)C(F)(F)F,,6.86 µM (active)
O=C(O)c1cc(Cl)ccc1Cl,10.8%,
c1ccc2c(c1)-c1cccc3cccc-2c13,,inactive
CCC1CCC(=O)O1 (stereo not given),-0.973% [at 94.8 µM],
